In PubChem BioAssay (Tox21):
Several values for one entry are separate records, joined by “and”; a condition that tells them apart may be missing. Identical values can stand only once. Results filed as inconclusive are left out. Activity calls are given as the source filed them. Calls come from the whole dose curve; as a rule, active = well fitted cell-killing curve with a large enough effect in the repeat runs; inconclusive = weak or mixed curves, or effect the other way; inactive = flat fitted curve, though single readings scatter.

Test: qHTS RealTime-Glo MT Cell Viability Assay in HEK293 cells - 40 hour (AID 1224874); note: nearly all actives have a fitted effect of over 50% in size
Details: RealTime-Glo luminescence; max response: active compounds read low
Source text: U.S. Tox21 Program National Center for Advancing Translational Sciences [NCATS] NIH Chemical Genomics Center [NCGC] U.S. Environmental Protection Agency [EPA] National Institutes of Environmental Health Sciences [NIEHS] National Toxicology Program [NTP] U.S. Food and Drug Administration [FDA] Tox21 Assay Overview: Measure of cell viability is critical in the cell-base assay. Analysis of cell viability is necessary for the characterization of cell responses to cytotoxic drugs and environmental stress. A RealTime-Glo MT Cell Viability Assay to monitor cell viability in real time of continues cell culture during 40 hours of compound treatment was used to screen Tox21 10K library compounds in Hek293 cells. The RealTime-Glo MT Cell Viability Assay is a nonlytic, homogeneous, bioluminescent method to measure cell viability in real time using a simple, plate-based method. The assay involves adding NanoLuc luciferase and a cell-permeant prosubstrate to cells in culture. Viable cells reduce the proprietary prosubstrate to generate a substrate for NanoLuc luciferase. This substrate diffuses from cells into the surrounding culture medium, where it is rapidly used by the NanoLuc Enzyme to produce a luminescent signal. The signal correlates with the number of viable cells, making the assay well suited for cytotoxicity studies.
Tox21 Assay Protocol Summary: The mixture of Hek293 cell suspension and reagents were dispensed at 600cells/6 ul/well in 1536-well tissue culture treated black solid bottom plates using a Multidrop dispenser. After the assay plates were incubated at a 37 C/5% CO2 incubator for 5 hours, 23 nL of compounds dissolved in DMSO, positive and negative controls was transferred to the assay plate by a pintool work station. The plates were incubated at 37 C for 40 hours. The luminescence intensity were measured at 0h, 8h, 16h, 24h, 32h and 40h time points using ViewLux plate reader during compound treatment.
% is set by controls: 0 for no effect and ±100 for the full control effect; potency is the fitted concentration of half-maximal effect.

| Structure (SMILES) | max response | Potency |
| --- | --- | --- |
| O=S(O)CO | 10.1% (inactive) |  |
| COC(=O)c1cc(C(=O)OC)cc(S(=O)(=O)O)c1 | -1.13% (inactive) |  |
| O=C1CCCCCCCCCCCN1 | 0.14% (inactive) and 1.61% (inactive) |  |
| O=[N+]([O-])c1ccc(F)cc1F | 9.7% (inactive) |  |
| C=C1CC[C@H]2C[C@@H]1C2(C)C | 5.42% (inactive) |  |
| NS(=O)(=O)c1ccccc1Cl | -11.8% (inactive) |  |
| CCN1CCC[C@H]1CNC(=O)c1cc(S(N)(=O)=O)ccc1OC | -3.58% (inactive) |  |
| CCOC(=O)C(=O)OCC | 6.27% (inactive) |  |
| OC1CCCCC1c1ccccc1 (stereo not given) | 3.62% (inactive) |  |
| CCN(Cc1ccncc1)C(=O)C(CO)c1ccccc1 (stereo not given) | 5.99% (inactive) |  |
| N=C(N)c1ccccc1 | -0.53% (inactive) |  |
| Cc1ccc(Cl)cc1Cl | 13.6% (inactive) |  |
| O=C1CCCC(=O)C1 | 1.44% (inactive) |  |
| CN1CCCC1 | 1.57% (inactive) |  |
| CC1=CC(C)C(C=O)CC1 (stereo not given) | -0.371% (inactive) |  |
| COC(C)(C)CCCC(C)CC=O (stereo not given) | 3.83% (inactive) |  |
| CN(C)CCCNCCCN(C)C | 5.75% (inactive) |  |
| CN1CC(=O)NC1=N | 9.12% (inactive) |  |
| CC(=O)c1ccccc1O | 9.04% (inactive) |  |
| CCOC(=O)c1c(C)n(C)c2ccc(O)cc12 | -25.6% (inactive) |  |

| Structure (SMILES) | max response | Potency |
| --- | --- | --- |
| COCCCOCCCOC | 6.62% (inactive) |  |
| CC(C)NCC(O)c1ccc(NS(C)(=O)=O)cc1 (stereo not given) | 4.96% (inactive) |  |
| CCCCCOC(=O)CCCCC | 7.06% (inactive) |  |
| CCCN(CCC)CCc1cccc2c1CC(=O)N2 | 5.11% (inactive) |  |
| NS(=O)(=O)c1ccc(C(=O)O)cc1 | -0.921% (inactive) |  |
| CC(C)(CC(=O)O)C(=O)O | 0.211% (inactive) |  |
| CN1C(=O)N(C)C(O)C1O (stereo not given) | 1.97% (inactive) |  |
| CC/C=C\CC/C=C/CO | 6.89% (inactive) |  |
| C1CN(CCOCCN2CCOCC2)CCO1 | 4.52% (inactive) |  |
| C[C@H](NC(CCc1ccccc1)C(=O)O)C(=O)N1CCC[C@H]1C(=O)O (stereo not given in full) | -70.9% (inactive) |  |
| CC(=O)Nc1ccc(S(N)(=O)=O)cc1 | 14.7% (inactive) |  |
| COC(=O)c1c(Cl)c(Cl)c(C(=O)OC)c(Cl)c1Cl | -27.2% (inactive) |  |
| CCOC(=O)CC(C)=O | 14.1% (inactive) |  |
| CCOC(=O)CCC(C)=O | -9.25% (inactive) |  |
| O=C(CCCN1CCC(O)(c2cccc(C(F)(F)F)c2)CC1)c1ccc(F)cc1 |  | 21.3 µM (active) |
| CCC(=O)OC(C)c1ccccc1 (stereo not given) | -2.17% (inactive) |  |
| CO/N=C(/C(=O)N[C@@H]1C(=O)N2C(C(=O)OCOC(=O)C(C)(C)C)=C(C)CS[C@H]12)c1csc(N)n1 | 3.21% (inactive) |  |
| NS(=O)(=O)c1cc2c(cc1Cl)NC(C1CC3C=CC1C3)NS2(=O)=O (stereo not given) | 11.9% (inactive) |  |
| NC(=O)Nc1ccccc1 | 3.44% (inactive) |  |
| O=C1NC(=O)[C@@]2(CCOc3ccc(F)cc32)N1 | 10% (inactive) |  |
